Data: PubChem BioAssay AID624167 (Sanford-Burnham Center for Chemical Genomics, 2012)

Test: inhibition of PEG-3 promoter-driven reporter – cell-based, HeLa, luciferase, CREF/GAPDH counter-screen panel, dose response (AID 624167)
Details: CREF/GAPDH counter-screens; run 1, dose range 1, at 100 µM (top of the series)

Compound | inhibition [%]
CCC(c1ccc(O)c(O)c1)C(CC)c1ccc(O)c(O)c1 (stereo not drawn) | 99
C=CCn1c(COc2ccccc2)nnc1SC(C)C(=O)N/N=C/c1cc(Cl)ccc1O (stereo not drawn) | 65
Cc1cc(NC(c2ccc(Cl)cc2)c2ccc3cccnc3c2O)no1 (stereo not drawn) | 39.3
COc1ccc(N(C(=O)CCl)C(C(=O)NC2CCCCC2)c2cccnc2)cc1 (stereo not drawn) | 82.9
O=C(/C=C/c1ccc(Cl)c([N+](=O)[O-])c1)c1ccc(O)cc1 | 100
O=C(O)c1ccc(CN2C(=O)c3cccc4c([N+](=O)[O-])ccc(c34)C2=O)cc1 | 99.1
CCCC(=O)NC(c1ccc(C(C)C)cc1)c1ccc2cccnc2c1O (stereo not drawn) | 54.3
CC(=O)NC(c1ccc(Cl)cc1Cl)c1ccc2cccnc2c1O (stereo not drawn) | 55.7
CCCCC(=O)NC(c1ccccc1OC)c1ccc2cccnc2c1O (stereo not drawn) | 37.8
CC(=O)c1cccc(-c2ccnc3c2CC(C(=O)Nc2cccc(NS(C)(=O)=O)c2)O3)c1 (stereo not drawn) | 51.4
CCOc1cccc(/C=N/NC(=S)Nc2cc(S(=O)(=O)N3CCOCC3)ccc2N2CCOCC2)c1O | -13.9
O=C(CCn1cnc(-c2ccccc2)c1-c1ccccc1)N/N=C/c1ccccc1O | 67.6
COc1cccc(/C=N/NC(=O)c2c(C)nc3ccc(Cl)cn23)c1O | -55.4
CCCC(=O)NC(c1ccc(C)cc1)c1ccc2cccnc2c1O (stereo not drawn) | 43.4
OCCCNc1nccc(-c2cc(Nc3cccc(Cl)c3)ncn2)n1 | 34.2
O=C(COc1ccc2c(c1)CCC2)Nc1ccccn1 | 95.2
CN(C)c1ccc(C=c2c3ccccc3n3c2cc(-c2ccccc2)[n+]3C)cc1 | 99.9

Compound | inhibition [%]
O=C1C=CC(=O)N1c1ccc(-c2nc3ccccc3o2)cc1 | 100
CS(=O)(=O)Nc1cccc(NC(=O)C2Cc3c(-c4cccc(F)c4)ccnc3O2)c1 (stereo not drawn) | 74.9
COc1cccc2c1C(=O)c1c(O)c3c(c(O)c1C2=O)CC(O)(C(C)=NNC(=O)c1ccc(Cl)c(Cl)c1)CC3OC1CC(N)C(O)C(C)O1 (stereo not drawn) | 92
N=c1n(CC(=O)c2ccc([N+](=O)[O-])cc2)c2ccccc2n1Cc1ccc(Cl)cc1 | 86
Clc1ccccc1/C=C/c1nc(-c2ccccn2)no1 | 97.4
COc1cc(C(=O)N/N=C(\c2ccccc2)c2ccccn2)cc(OC)c1OC | 20
C/C(=N\NC(=O)c1cc(C2CC2)nc2ccccc12)c1ccc(O)cc1O | 22.7
CC(=O)NC(c1ccc(Cl)cc1)c1ccc2cccnc2c1O (stereo not drawn) | 69.3
COc1ccc(-n2c(O)c(/C=N/Nc3nc(C)cc(C)n3)c3ccccc3c2=O)cc1OC | -8.04
CC(/C=C/c1ccccc1)=N/NC(=O)c1cc([N+](=O)[O-])cc([N+](=O)[O-])c1 | 5.41
CC1=NOC(=O)/C1=C\c1ccc(-c2ccccc2Br)o1 | 94.2
COCCCNC(=O)c1ccc(Cn2c(=O)c3ccccc3n(Cc3ccccc3C#N)c2=O)cc1 | 32.3
CC1=CC2C(C(O)CC3(C)C2CC(C)C32OCOC23COCO3)C2(C)C/C(=C\O)C(=O)C=C12 (stereo not drawn) | 99.5
CN=c1sc2c(n1C)C(=O)c1ccccc1C2=O | 89.9
CCCn1nc(C(=O)Nc2nc(-c3ccccn3)cs2)c2ccccc2c1=O | 13.9
Cc1ccsc1/C=N/Nc1cccc(C(=O)O)c1 | 95.8
